CYP2C19 activ – cytochrome P450 2C19 (human) activation; recombinant CYP2C19, luciferin-H EGE luminescence; active compounds read high; 0 = fully inhibited enzyme, 1 = untreated enzyme; AID 1025; activation factor at 5 µM; P33261; 96,000 tested, under 10 active;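 active means activation factor of at least 2 at 5 µM in the primary screen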;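 further: 0 = wells with 2.5 mM tranylcypromine and 1 = vehicle-only wells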
Target sequence (P33261 whole entry, looked up): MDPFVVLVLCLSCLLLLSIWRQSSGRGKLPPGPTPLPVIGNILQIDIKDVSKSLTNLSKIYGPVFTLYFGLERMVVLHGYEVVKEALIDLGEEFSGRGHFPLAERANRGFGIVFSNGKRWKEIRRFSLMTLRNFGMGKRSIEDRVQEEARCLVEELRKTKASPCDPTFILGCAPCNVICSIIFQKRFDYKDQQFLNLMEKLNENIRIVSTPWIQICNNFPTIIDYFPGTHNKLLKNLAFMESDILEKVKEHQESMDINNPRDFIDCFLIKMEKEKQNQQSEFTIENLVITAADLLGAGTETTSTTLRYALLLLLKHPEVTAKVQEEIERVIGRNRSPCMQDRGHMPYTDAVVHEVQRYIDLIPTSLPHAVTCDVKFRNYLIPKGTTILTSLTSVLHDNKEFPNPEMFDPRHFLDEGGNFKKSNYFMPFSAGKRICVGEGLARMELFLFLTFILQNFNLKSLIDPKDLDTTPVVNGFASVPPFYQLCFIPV
PLAP activator – human PLAP activation; P05187; purified PLAP enzyme, luminescent substrate read-out; active compounds read high; activation fold at 20 µM; hit rate 1.2% among 96,000; AID 696; in the data active means activation fold above about 2
CYP2C9 activ – activators of human CYP2C9 | recombinant CYP2C9, luciferin-H conversion, luminescence; active compounds read high; factor 1 = untreated enzyme, 0 = blocked | activation factor at 5 µM | hit rate 1.4% among 96,000;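 active means activation factor of 2 or more for CYP2C9 at a 5 µM dose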;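 further: 0 = sulfaphenazole-blocked wells and 1 = vehicle-only wells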
CYP2C9 inh – blocks human cytochrome P450 2C9 | CYP2C9 Supersomes, luciferin-H conversion, luminescence | inhibition, % at 5 µM | hit rate 20% among 96,000 | AID 777;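 active means blocking of liver enzyme CYP2C9 beyond about 50% at 5 µM, limit read from the data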
CYP2C19 inh – human CYP2C19 inhibition | hit rate 21% among 96,000 | P33261 | inhibition, % at 5 µM | CYP2C19 Supersomes, luciferin-H EGE luminescence, 30 min;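 active means CYP2C19 inhibition above a set limit at 5 µM in the primary screen, cut at about 50% in these data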;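 further: plate controls were negative control wells for no effect and 2.5 mM tranylcypromine positive control for full effect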
An asterisk follows results filed as active. Compounds with a hit are over-represented: about 31% of the library has one in this group of screens.

SMILES | CYP2C19 activ | PLAP activator | CYP2C9 activ | CYP2C9 inh | CYP2C19 inh
COC(=O)CNC(=O)CN1c2cccc3cccc(c23)S1(=O)=O | 0.9 | 1 | 2.1* | -109 | 14
Cc1ccc2nc3ccc(N4CCCCCCC4)nn3c(=O)c2c1 | 0.4 | 1 | 0.3 | 70* | 64*
COC(=O)c1ccc(NC(=O)CSc2nnc(-c3ccncc3)n2N)cc1 | 1 | 0.8 | 0.9 | 9 | 4
COc1cc([N+](=O)[O-])ccc1NC(=O)CCCOc1cccc(C)c1C | 0.8 | 1 | 1 | -5 | 15
Cc1cc(C)n2c(SCC(=O)Nc3ccc(Cl)cn3)nnc2n1 | 0.6 | 1.1 | 0.8 | 16 | 36
Cc1ccc(NC(=O)C(C)c2ccc(-c3ccccc3)c(F)c2)c(C)c1 (configuration not stated) | 1 | 1 | 0.9 | 8 | 4
O=C(NNC(=S)Nc1ccccc1)c1cccc(Br)c1 | 0.3 | 1.2 | 0.4 | 62* | 66*
CC(C)Cn1c(CNC(=O)c2ccccc2)nc2ccccc21 | 0.3 | 1 | 0.7 | 27 | 72*
CSC1=N/C(=C\c2ccc(C)o2)C(=O)S1 | 0.6 | 1 | 0.6 | 41 | 44
O=C(Nc1cc(C(F)(F)F)ccc1N1CCOCC1)c1cn2ccccc2n1 | 1 | 0.8 | 0.5 | 54* | 0
CCC(CC)C(=O)Nc1cccc(C(=O)Nc2ccc(S(=O)(=O)Nc3ccc(C)cc3)cc2)c1 | 0.1 | 1.1 | 0.1 | 90* | 87*
O=C(CN1C(=O)CSC1=O)Nc1ccc(C(=O)O)cc1 | 0.8 | 1.4 | 1.1 | -6 | 25
O=C(NCc1ccco1)c1ccc(CS(=O)(=O)c2cccc(C(F)(F)F)c2)o1 | 0.7 | 1.1 | 1 | 2 | 33
COc1ccc(N2CCCn3c2nc2c3c(=O)n(Cc3ccc(F)cc3)c(=O)n2C)c(OC)c1 | 1 | 1.4 | 1.1 | -8 | 1
O=C(NCc1ccccc1)c1c(O)c2cccc3c2n(c1=O)CCC3 | 0.7 | 1.5 | 0.9 | 8 | 27
CCN(CCCNC(=O)CN1C(=O)COc2ccccc21)c1cccc(C)c1 | 0.2 | 1.1 | 0.3 | 67* | 82*
N#CC(c1nc2ccccc2nc1N1CCCC1)S(=O)(=O)c1ccccc1 (configuration not stated) | 0.7 | 1.4 | 0.6 | 41 | 28
COc1ccc(CNC2CC(=O)N(C)C2=O)cc1 (configuration not stated) | 0.8 | 1.1 | 0.9 | 6 | 20
CCN(Cc1cc2ccc(C)cc2[nH]c1=O)C(=O)c1ccncc1 | 0.3 | 1.3 | 0.6 | 41 | 68*
COc1ccc(NS(=O)(=O)c2ccc(NC(=S)NC(=O)C(C)C)cc2)cc1 | 0.2 | 0.9 | 0.4 | 64* | 79*
O=C(COc1cccc2ccccc12)N1CCN(c2ccccc2)CC1 | 0 | 1.8 | 1.7 | -72 | 95*
Cc1nn2cc(-c3ccc(-c4ccccc4)cc3)nc2s1 | 1 | 1.1 | 1 | 5 | 4
Cn1c(SCC(=O)N2CCN(Cc3ccccc3)CC2)nnc1-c1ccncc1 | 1 | 1.4 | 0.9 | 13 | 2
CC(=O)/C(C#N)=C1\NC(=O)C(Cc2ccc(C)c(C)c2)S1 (configuration not stated) | 1.1 | 1 | 0.1 | 94* | -5
N#CCSc1nc2c(cc1C#N)CCCCCC2 | 0.9 | 0.9 | 0.7 | 30 | 10
SMILES | CYP2C19 activ | PLAP activator | CYP2C9 activ | CYP2C9 inh | CYP2C19 inh
Cc1ccc2c(c1)c1c(n2CC2COC(C)(C)O2)C(=O)CCC1 (configuration not stated) | 0.2 | 1.3 | 0.3 | 73* | 76*
COc1ccc(CNC(=O)c2cnn3c(C(F)F)cc(C)nc23)cc1OC | 0.4 | 1.3 | 0.9 | 5 | 57*
Cc1ccc(C(=O)Nc2ccc3nccnc3c2)cc1 | 0.9 | 0.9 | 0.9 | 8 | 8
CC1(C)CC2CC(C)(CN2C(=O)c2cccs2)C1 (configuration not stated) | 0.3 | 1.1 | 0.6 | 38 | 74*
N#C/C(=C\c1cc([N+](=O)[O-])c(N2CCCCC2)cc1N1CCCCC1)c1nn(-c2ccccc2)c(N)c1C#N | 0.3 | 0.9 | 0 | 97* | 69*
CCOC(=O)N1CCN(C(=O)c2cn(C)c(=O)c3c2c2ccccc2n3C)CC1 | 1.1 | 1.3 | 1 | 2 | -10
CCOP(=O)(c1ccc(N(C)C)cc1)C(O)c1c(Cl)cccc1Cl (configuration not stated) | 0.4 | 1.3 | 0.4 | 59* | 65*
CCOc1cc(-c2ccc3c(c2)OCO3)cc(=O)c2c(C)oc(C)c12 | 0.7 | 1.3 | 0.7 | 32 | 28
Cc1cccc(NC(=S)NNC(=O)c2ccc(Br)o2)c1 | 0.8 | 1.6 | 0.4 | 56* | 23
O=C(/C=C\Nc1ccccn1)c1ccc(Cl)cc1 | 0.8 | 1.1 | 1.2 | -24 | 24
CC(=O)Nc1ccc(OCC(O)Cn2c(C)nc3ccccc32)cc1 (configuration not stated) | 0.6 | 1 | 0.5 | 45 | 39
CCN(CC)CCNC(=O)c1cc2c(-c3ccc(Cl)cc3)nn(C)c2s1 | 0.8 | 1.6 | 0.8 | 18 | 18
CCN1CCN(S(=O)(=O)c2cc(OC)c(Cl)cc2OC)CC1 | 0.6 | 0.9 | 1.1 | -10 | 39
COc1cc(NC(=O)CN(C)S(=O)(=O)c2ccc3c(c2)CCC(=O)N3)cc(OC)c1 | 0.7 | 1.5 | 0.4 | 62* | 28
COc1ccc(COC(=O)N/N=C(\C)CC(=O)Nc2c(C)cc(C)cc2C)cc1 | 1 | 0.9 | 0.9 | 8 | 3
CCn1c(=O)cc(SCC(=O)N2CCN(C3CCCCC3)CC2)c2ccccc21 | 0.4 | 1.5 | 2.4* | -143 | 65*
Cc1nc(-c2c(C(F)(F)F)noc2-c2ccc(O)cc2O)cs1 | 0.3 | 1 | 0.9 | 6 | 69*
c1ccc(C2=NNC(=NC3CC3)SC2)cc1 | 0.2 | 1 | 0.5 | 54* | 84*
C=C(C)CSCc1nc2ccccc2[nH]1 | 0.1 | 1 | 0.7 | 28 | 90*
COCCn1nnnc1C(C(C)C)N1CCN(C(=O)c2ccco2)CC1 (configuration not stated) | 1 | 0.8 | 1.1 | -10 | 4
CCOC(=O)c1c(NC(=O)CSc2nnc(-c3ccco3)o2)sc(C)c1C | 0.8 | 1.2 | 0.5 | 48 | 21
Cc1cc(NCCC(C)C)n2nc(C)c(-c3ccccc3)c2n1 | 1 | 1 | 0.7 | 27 | 0
COc1ccc(CCC(=O)NCCc2cn3c(C)csc3n2)cc1 | 0.5 | 1.6 | 1 | 2 | 53*
O=c1c(-c2nc3ccccc3s2)cccn1Cc1ccccc1 | 0.9 | 1 | 0.9 | 15 | 13
COC(=O)CC(N)c1ccc(OC)c2ccccc12 (configuration not stated) | 0.8 | 1 | 1.1 | -7 | 16
COc1cc2c(cc1OC)C(=S)NC(C)(C)C2 | 0.9 | 0.8 | 0.8 | 16 | 14
COCCn1c(Cc2ccccc2)nnc1SCC(=O)NC(C)C | 1 | 1.1 | 1.2 | -16 | 0
CCOc1ccc(Br)cc1S(=O)(=O)Nc1ccc(N2CCOCC2)cc1 | 0.4 | 1.1 | 0.5 | 54* | 64*
Cc1nn(-c2ccc3nnc(Br)n3n2)c(C)c1Br | 0.9 | 0.9 | 0.8 | 20 | 8
O=C(OC1CCOC1=O)c1ccc2ccccc2n1 (configuration not stated) | 1 | 1.3 | 1.1 | -6 | -2
